{
  "source": "PubChem BioAssay",
  "data": [
    {"target": "Epidermal growth factor receptor (Homo sapiens) (UniProt P00533)", "sequence (P00533 whole entry, looked up)": "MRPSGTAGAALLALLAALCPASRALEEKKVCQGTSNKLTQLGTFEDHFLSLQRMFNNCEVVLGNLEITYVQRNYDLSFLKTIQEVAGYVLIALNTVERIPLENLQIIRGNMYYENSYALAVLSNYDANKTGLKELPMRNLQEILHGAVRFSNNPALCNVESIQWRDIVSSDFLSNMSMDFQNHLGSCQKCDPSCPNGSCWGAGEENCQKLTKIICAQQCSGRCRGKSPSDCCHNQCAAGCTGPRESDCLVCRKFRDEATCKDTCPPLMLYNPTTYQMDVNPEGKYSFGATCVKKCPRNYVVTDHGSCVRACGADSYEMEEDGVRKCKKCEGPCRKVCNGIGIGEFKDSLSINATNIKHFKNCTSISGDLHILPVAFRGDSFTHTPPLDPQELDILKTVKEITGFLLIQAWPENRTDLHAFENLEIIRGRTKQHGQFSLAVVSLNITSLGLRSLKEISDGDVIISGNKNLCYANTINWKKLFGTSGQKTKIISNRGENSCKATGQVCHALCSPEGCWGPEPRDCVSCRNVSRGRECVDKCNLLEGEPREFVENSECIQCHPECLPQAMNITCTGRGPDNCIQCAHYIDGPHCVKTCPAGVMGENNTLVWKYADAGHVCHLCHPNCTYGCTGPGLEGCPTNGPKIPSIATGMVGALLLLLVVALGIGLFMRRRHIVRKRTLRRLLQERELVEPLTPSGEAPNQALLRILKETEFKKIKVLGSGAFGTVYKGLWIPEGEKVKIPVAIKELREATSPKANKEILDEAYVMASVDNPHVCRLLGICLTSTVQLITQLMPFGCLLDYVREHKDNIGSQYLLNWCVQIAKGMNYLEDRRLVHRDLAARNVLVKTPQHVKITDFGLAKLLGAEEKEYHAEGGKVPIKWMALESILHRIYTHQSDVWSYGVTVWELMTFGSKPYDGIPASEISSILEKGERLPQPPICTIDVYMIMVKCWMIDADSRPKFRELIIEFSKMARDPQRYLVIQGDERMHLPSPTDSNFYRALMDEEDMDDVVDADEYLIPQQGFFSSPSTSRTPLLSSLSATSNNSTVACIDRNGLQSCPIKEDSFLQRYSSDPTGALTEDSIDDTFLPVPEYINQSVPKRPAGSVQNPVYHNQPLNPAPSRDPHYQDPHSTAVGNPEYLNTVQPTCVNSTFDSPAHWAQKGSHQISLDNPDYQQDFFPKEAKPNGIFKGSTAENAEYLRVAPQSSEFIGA", "assay": "compounds binding epidermal growth factor receptor – biochemical, small-molecule microarray, 635 nm fluorescence, primary screen (AID 1104);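 note: score merges 667 nm emission intensity with spot signal to noise over triplicate slides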", "conditions": "EGFR binding, higher = more signal", "values": [
      {"smiles": "CC1CC/C=C\\[C@H]2OC34C=CCN(CCN5CCOCC5)C(=O)[C@H]3N(CCCO)C(=O)[C@@H]4C2C(=O)O1", "note": "(some centres undefined)", "composite z-score": -0.555},
      {"smiles": "COC(=O)C[C@H]1O[C@@]2(C[C@@H]1[Si](C)(C)C)C(=O)N(C)c1ccccc12", "composite z-score": 0.559},
      {"smiles": "O=C1C2C=CC(C(O)c3cccs3)N(Nc3ccc([N+](=O)[O-])cc3)C2C(=O)N1c1ccccc1", "note": "(centres undefined)", "composite z-score": 0.346},
      {"smiles": "Cc1ccc(S[C@]2(C(=O)NCc3ccccc3)CC(=O)N(Cc3ccccc3C(F)(F)F)[C@@H]2c2ccc(CO)cc2)cc1", "composite z-score": -1.22},
      {"smiles": "O=C1[C@H]2C=C(I)[C@H](C[C@@H]2c2ccccc2)[C@@]12CO2", "composite z-score": 0.384},
      {"smiles": "C=CC[C@@]12N=C(c3ccc(OCCCO)cc3)O[C@@H]1c1ccccc1N(CCC)C2=O", "composite z-score": 0.153},
      {"smiles": "C=CCC(OC(C)=O)[C@@H]1[C@@H](N(Cc2cccc3ccccc23)C(=O)c2ccc(-c3ccccc3)cc2)c2cc(OCCCO)ccc2N1C(=O)Cc1ccc2ccccc2c1", "note": "(some centres undefined)", "composite z-score": -0.0303},
      {"smiles": "CCOC(=O)C1=CC[C@@H](c2ccccc2)N(S(=O)(=O)c2ccc(C)cc2)[C@H]1c1ccccc1I", "composite z-score": 0.467},
      {"smiles": "O=C1O[C@H](c2ccccc2)[C@H](c2ccccc2)N2[C@H]1[C@@H](C(=O)O)[C@]1(C(=O)Nc3ccc(C#CCCO)cc31)[C@H]2c1ccc(OCCO)cc1", "composite z-score": 0.0453},
      {"smiles": "COc1ccc(C(O)C2C=CC3C(=O)NC(=O)C3N2Nc2ccc(Cl)cc2Cl)c2ccccc12", "note": "(centres undefined)", "composite z-score": -0.582},
      {"smiles": "COCCCNC(=O)[C@@]1(CCC(=O)OC(C)(C)C)COC(c2ccc(OCCCO)cc2)=N1", "composite z-score": -0.106},
      {"smiles": "NC(=O)N1C(=O)C2C(C1=O)C1C=C(CCCO)C2C(C2CC2)N1Cc1sc2ccccc2c1Cl", "note": "(centres undefined)", "composite z-score": -0.271},
      {"smiles": "C=CCOC(=O)[C@@H]1[C@H]2C(=O)O[C@H](c3ccccc3)[C@H](c3ccccc3)N2[C@H](c2ccc(OCCOC(=O)[C@H]3C[C@H]4C(=O)N[C@@H](CCCCN(C)C)C(=O)N4[C@H]3c3ccc(O)cc3)cc2)[C@@]12C(=O)Nc1ccc(I)cc12", "composite z-score": 0.989},
      {"smiles": "CCCC=C(CCC)[C@@H](NC(=O)c1ccc(C(F)(F)F)cc1)c1ccc(C(F)(F)F)cc1", "composite z-score": -0.254},
      {"smiles": "COc1cc(C(O)C2C=CC3C(=O)N(c4ccccc4)C(=O)C3N2Nc2ccccc2)cc(OC)c1OC", "note": "(centres undefined)", "composite z-score": -0.304},
      {"smiles": "CC(=O)OCC1C2CC[C@H]3C(OCc4ccc(F)cc4C(F)(F)F)OC[C@]4(C)[C@H]3C2=C(CN4C(=O)OC(C)(C)C)[C@H](C)C1COC(C)=O", "note": "(some centres undefined)", "composite z-score": -1.08},
      {"smiles": "COC(=O)[C@@]1(Cc2ccc(F)cc2)[C@H]2c3cc(C(=O)N4CCCC4)n(Cc4cc(F)cc5c4OCOC5)c3C[C@H]2CN1C(=O)c1ccccc1", "composite z-score": 0.0228},
      {"smiles": "C[C@@H]1ON(c2ccccc2)[C@H](c2ccccc2)[C@H]1C(=O)O", "composite z-score": -0.436},
      {"smiles": "C=CCC(OC(C)=O)[C@@H]1[C@@H](N(Cc2cc3ccccc3o2)C(=O)Cc2ccc(OC)cc2)c2cc(OCCCO)ccc2N1C(=O)c1ccc2ccccc2n1", "note": "(some centres undefined)", "composite z-score": 0.357},
      {"smiles": "COC(=O)[C@@]1(Cc2ccc(OC)cc2)[C@H]2c3cc(C(=O)N4CCCC4)n(Cc4c(CO)[nH]cc(C)c4=O)c3C[C@H]2CN1C(=O)c1ccccc1", "composite z-score": -0.0221},
      {"smiles": "COc1ccc(NN2C(C(O)c3ccc(I)cc3)C=CC3C(=O)N(C4CCCCC4)C(=O)C32)cc1", "note": "(centres undefined)", "composite z-score": 0.479},
      {"smiles": "O=C1O[C@H](c2ccccc2)[C@H](c2ccccc2)N2[C@H]1[C@@H](C(=O)N1CCN(c3ncccn3)CC1)[C@]1(C(=O)Nc3ccc(C#CCCO)cc31)[C@H]2c1ccc(O)cc1", "composite z-score": 0.397},
      {"smiles": "CC1CC/C=C\\[C@H]2OC34C=CCN(c5ccc(Cl)cc5)C(=O)[C@H]3N(CCCCCCO)C(=O)[C@]4(C)C2C(=O)O1", "note": "(some centres undefined)", "composite z-score": -0.726},
      {"smiles": "O=C(NC1CC1)[C@@H]1c2ccccc2C(=O)N(Cc2cc(C(F)(F)F)cc(C(F)(F)F)c2)[C@H]1c1ccc(CO)cc1", "composite z-score": -0.675},
      {"smiles": "COc1ccc([Si](C)(C)[C@@H]2[C@@H](CC(=O)N3Cc4ccccc4C[C@H]3CO)O[C@]3(C(=O)N(Cc4ccc(N5CCOC5=O)cc4)c4ccccc43)[C@H]2C)cc1", "composite z-score": 0.916},
      {"smiles": "CN1C(=O)C2C(C1=O)C1C=C(CCCO)C2C(C2CC2)N1Cc1cccc(OC(F)(F)F)c1", "note": "(centres undefined)", "composite z-score": -0.783},
      {"smiles": "[N-]=[N+]=Nc1ccccc1[C@@H]1OC(c2ccc(OCCCO)cc2)=N[C@]1(Cc1ccccc1)C(=O)NCCN1CCOCC1", "composite z-score": -0.04},
      {"smiles": "COC(=O)[C@@]1(Cc2ccccc2)N=C(c2ccc(OCCCO)cc2)O[C@H]1c1ccccc1CN=[N+]=[N-]", "composite z-score": -0.0505},
      {"smiles": "Cc1ccc(N2C(=O)c3ccccc3[C@](C)(C(=O)NCCCN(C)C)[C@@H]2c2ccc(CO)cc2)nc1", "composite z-score": -1.1}
    ]}
  ]
}
